HIV RNase H inh-1 – inhibitors of HIV-1 reverse transcriptase RNase H. P04585. RT-RNase H RNA/DNA duplex cleavage, fluorescence. inhibition, % at 10 µM. 1.9% of 65,000 active; in the data active = inhibition above about 50%
HIV RNase H inh-2 – confirmation of HIV-1 reverse transcriptase RNase H inhibitors | shares compounds with HIV RNase H inh-1 | Recombinant RT RNase H, fluorescent RNA/DNA duplex cleavage | inhibition, % at 10 µM | 39% of 1,000 active; in the data active = inhibition above about 48%; inconclusive = no clear call, values can overlap the other calls
Numbers without * were called inactive; u = inconclusive. The entries come from a sample that favours hits as a whole.

SMILES | HIV RNase H inh-1 | others
COc1ccc(C2=Nn3c(nnc3-c3ccccc3)SC2)cc1OC | -1.8
CCCCCC(=O)N1CC2(CC)CN(C(=O)CCCCC)CC(CC)(C1)C2=O | 0.7
C1=CC2c3ccccc3NC(c3ccncc3)C2C1 (centres undefined) | 2.8
Cc1cc(NS(=O)(=O)c2ccccc2)c(C)c(Cl)c1O | 79.8* | HIV RNase H inh-2=-6.1
Cc1csc(NC(=O)c2c(O)c3c(n(CC(C)C)c2=O)CCCC3)n1 | 63.7* | HIV RNase H inh-2=u
CSc1nc(NCc2ccco2)c2c3c(sc2n1)CN(C)CC3 | -5.0
O=C(c1ccc(F)cc1)C1CCN(C(=O)N2CCOCC2)CC1 | 6.9
COc1ccc(NCc2cc3ccccc3[nH]c2=O)cc1 | -5.9
O=C(CCn1c(=O)oc2ccccc21)Nc1nccs1 | -12.6
Cc1ccc(-c2noc(CCC(=O)N3CCCc4ccccc43)n2)cc1 | -5.2
COc1ccccc1NCCC(=O)OCC(=O)Nc1ccc(Cl)cn1 | 7.5
Cc1nc2ncnn2c(N2CCN(C(=O)Cc3cccs3)CC2)c1C | -4.4
O=C1N(CC(=O)N2CCc3ccccc32)CCN1Cc1ccccc1Cl | -67.2
OC(COc1ccc2c(c1)CCC2)Cn1cnc2ccccc21 (centres undefined) | -21.4
O=C1CC(NC23CC4CC(CC(C4)C2)C3)C(=O)N1c1ccc2c(c1)OCO2 (centres undefined) | 5.4
CCSc1ccccc1C(=O)Nc1nncs1 | 56.0* | HIV RNase H inh-2=17.9
COC(=O)c1cc(NC2c3ncccc3C(=O)N2Cc2ccccc2)cc(C(=O)OC)c1 (centres undefined) | -6.5
Cc1[nH]c(=O)[nH]c(=O)c1S(=O)(=O)N1c2ccc(F)cc2CCC1C (centres undefined) | -2.3
CCOC(=O)C1CCN(S(=O)(=O)c2cccc(-c3csc(C)n3)c2)CC1 | 23.4
COc1ccc(-c2cc(C(=O)Nc3c(C)nn(Cc4ccc(Cl)cc4)c3C)no2)cc1 | 62.0* | HIV RNase H inh-2=-5.6
Cc1cccc(-n2nc3c(c2NC(=O)c2ccc(Br)o2)CSC3)c1 | 38.3
C=CCSc1nc2c(c(=O)[nH]c(=O)n2C)n1C(C)C | 75.9* | HIV RNase H inh-2=59.4*
CCc1ccccc1NC1=NCC(=O)N1Cc1ccccc1 | -29.6
Cc1ccc(CN2C(=O)/C(=C3\SC(N4CCOCC4)=NC3=O)c3cc(Br)ccc32)cc1 | 22.9
CCOC(=O)C(C)Sc1nc2c(c(=O)[nH]c(=O)n2C)n1Cc1ccc(Cl)cc1 (centres undefined) | 71.0* | HIV RNase H inh-2=23.6
SMILES | HIV RNase H inh-1 | others
COc1ccc(NC(=O)c2cnc3ccccn3c2=O)cc1OC | -9.5
COc1cc(-c2nnc(COc3ccc4ccccc4c3)o2)cc(OC)c1OC | -52.7
COc1ccccc1S(=O)(=O)Cc1ccc(C(=O)NC(C)c2ccc3c(c2)OCCO3)o1 (centres undefined) | -4.7
O=C(c1ccc(F)cc1)C1CCN(C(=O)c2ccncc2)CC1 | 88.0* | HIV RNase H inh-2=42.2
COCCn1c(C)cc(C(=O)CSc2nc(C)cc(C)c2C#N)c1C | -60.7
COc1ccc(S(=O)(=O)N2Cc3ccccc3CC2C(=O)Nc2nccs2)cc1OC (centres undefined) | -0.8
Cc1ccc2oc3c(c(=O)c2c1)C(c1cccc(Br)c1)N(Cc1ccco1)C3=O (centres undefined) | 60.4* | HIV RNase H inh-2=u
CC(C)C(=O)N1CCC(CN=Cc2c(O)n(C3CCCCC3)c(=O)n(C3CCCCC3)c2=O)CC1 | -1.5
C/C(Sc1nnc(Cc2ccccc2)o1)=C(/O)c1ccccc1 | 1.3
c1ccc(Cc2nnc3sc(-c4cccnc4)nn23)cc1 | 2.5
COc1ccc2cc(C#N)c(N3CCN(Cc4nnnn4CCC(C)C)CC3)nc2c1 | -4.0
COC(=O)N1CC(C)N(C(=O)OC)CC1C (centres undefined) | -2.3
CC(Cc1ccc(O)c(O)c1)C(C)Cc1ccc(O)c(O)c1 (centres undefined) | 99.3* | HIV RNase H inh-2=58.7*
O=C1C=C(NCCN2CCOCC2)CC(c2ccccc2)C1 (centres undefined) | 0.5
O=C(c1cccnc1Nc1ccc2c(c1)CCC2)N1CCOCC1 | 83.8* | HIV RNase H inh-2=9.4
COc1ccc(C2=NO[C@@H]3C(=O)N(c4ccc(C)cc4C)C(=O)[C@H]23)cc1OC | 54.3* | HIV RNase H inh-2=-7.5
Cc1ccc(Cn2nc(C)c(NC(=O)c3cc(-c4ccco4)on3)c2C)cc1 | -2.8
c1ccc2c(c1)nnn2Cc1nnc2sc(-c3ccncc3)nn12 | 75.1* | HIV RNase H inh-2=70.1*
COc1ccc(OC)c(S(=O)(=O)N2c3cc(F)ccc3CCC2C)c1 (centres undefined) | -51.9
CCSc1nc2cc(C(=O)OC)ccc2c(=O)n1CC | -30.7
CC1CCN(C2CC(=O)N(c3ccc(Br)cc3Br)C2=O)CC1 (centres undefined) | 48.8
COc1ccc(CC(=O)Nc2nc3ccccc3s2)cc1S(=O)(=O)N1CCOCC1 | -23.0
O=C(Nc1ccc2c(c1)OCCO2)C1CCN(C(=O)c2ccc(F)cc2)CC1 | -0.7
CC(=O)c1cnc(Nc2nc(C)c3cccc(C)c3n2)nc1C | -4.9
c1ccc(-c2nc(NC3CC3)nc(-n3ccnc3)n2)cc1 | -15.7
SMILES | HIV RNase H inh-1 | others
O=C1c2ccccc2C(=O)N1CCN1CCCCC1 | 1.9
COc1ccc(C2C3=C(CC(C)(C)CC3=O)Oc3ncn4nc(-c5cccnc5)nc4c32)cc1 (centres undefined) | -2.6
CC1(c2cccs2)CC(c2cccs2)=C(C#N)C(=O)N1 (centres undefined) | -20.7
Fc1ccc(C2=Nn3c(nnc3-c3n[nH]c4c3CCC4)SC2)cc1 | -26.9
CCc1nnc2sc(-c3ccc(NC(=O)c4ccco4)cc3)nn12 | -0.2
Cc1nnc2sc(-c3ccc(NC(=O)c4cccnc4)cc3)nn12 | 2.5
COC(=O)C(Cc1cnc[nH]1)NC(=O)C1CCC(=O)N1 (centres undefined) | -6.6
c1ccc(-c2nnc3sc(Cc4cccs4)nn23)cc1 | 0.3
CCOc1ccccc1C1C(C#N)=C(N)SC(N)=C1C#N | -5.0
O=C(c1cccn2c(=O)c3ccc(Cl)cc3nc12)N1CCN(Cc2ccc3c(c2)OCO3)CC1 | -23.8
Cc1ccc(C2C(C#N)=C(N)SC(N)=C2C#N)o1 | 80.3* | HIV RNase H inh-2=u
Oc1ccc(CC2CC3CCN2CC3)cc1O (centres undefined) | 8.4
CC(=O)N=c1cccc(NC(C)=O)n1O | -1.8
Cc1cc(C(=O)NCCC2=CCCCC2)c(C)o1 | -20.6
O=C(Nc1cccnc1)c1c(O)c2c(n(Cc3ccccc3)c1=O)CCCC2 | 68.4* | HIV RNase H inh-2=u
CCOc1ccc(C2c3c(oc4ccccc4c3=O)C(=O)N2c2ccccn2)cc1OC (centres undefined) | -6.8
c1ccc(Cc2nnc3sc(-c4cccs4)nn23)cc1 | 85.2* | HIV RNase H inh-2=32.7
CCOC(=O)C1=C(c2ccccc2)NC(SCC(=O)Nc2ccccc2C)=C(C#N)C1c1ccco1 (centres undefined) | 29.4
O=C1OCCC1Sc1nc2cc(Cl)ccc2s1 (centres undefined) | -23.9
COc1ccc(C2=NO[C@@H]3C(=O)N(c4cccc(C)c4C)C(=O)[C@H]23)cc1OC | 6.4
O=C(CSc1nc2ccccc2[nH]1)Nc1ccccc1N1CCOCC1 | -2.7
O=C(CSc1nnnn1-c1ccc(Cl)cc1)N1CCc2ccccc2C1 | -54.9
CCc1ccc(NC(=O)CSc2nc3cc(C(=O)OC)ccc3c(=O)n2Cc2ccco2)cc1 | 59.1* | HIV RNase H inh-2=57.4*
COc1ccccc1C(=O)Nc1nnc(-c2ccc3c(c2)CCCC3)o1 | -31.3
O=C(OCN1C(=O)c2ccccc2C1=O)C1CCCCC1 | -29.9
SMILES | HIV RNase H inh-1 | others
CCOC(=O)C1CCN(C(=O)Nc2ccc(Cl)cc2Cl)CC1 | -4.3
Cn1c(Cc2ccccc2)nnc1SCC(=O)Nc1ccc2c(c1)OCO2 | -3.9
C=CCn1c(N)c(C(=O)NCCC2=CCCCC2)sc1=S | 81.2* | HIV RNase H inh-2=87.0*
NC(=O)c1c(N)sc2c1CCCC2 | 35.4
CCOC(=O)C1=C(C)OC(N)=C(C#N)C1c1ccoc1 (centres undefined) | -89.2
COc1ccc(S(=O)(=O)NCC(=O)N(CC(=O)NCC2CCCO2)c2c(C)cccc2C)cc1 (centres undefined) | 0.7

Screens (PubChem BioAssay)
